Hits are enriched below; roughly 8.9% of the tested compounds scored in any of these assays.
NPSR antag – blocks cAMP signaling of the human neuropeptide S receptor; actives 1% (n = 220,000); Potency, µM (highest dose often 38.3 µM), usual class: inhibitors; AID 1461; Q6W5P4; CHO-NPSR cells, cAMP TR-FRET, antagonist mode; further: nearly all actives have a fitted effect of over 50% in size
IMPase Li inh – membrane-permeable IMPase blocker, potentiated with lithium. Potency, µM (titrated, usually from 59.4 µM), usual class: inhibitors. AID 1457. CHO-M1 cells, IP1 TR-FRET (IP-One), carbachol + lithium. actives 0.35% (n = 210,000);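 further: IP1 builds up when IMPase is blocked and the TR-FRET signal falls; nearly all actives have a fitted effect of over 50% in size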
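CHO cells stably expressing M1 receptor (2000/well, cultured 16–30 h) treated 30 min at 37C with compound plus low lithium. Cytosolic IP1 by TR-FRET (665/620 ratio and 620 channel) after 10 min lysis; AC50 by Hill fit.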
IMPase cell inh – cell-permeable inhibitors of inositol monophosphatase (IMPase); 120,000 tested, under 10 active; AID 901; inhibition (IP1 accumulation), % at 46.1 µM; P97697; CHO-M1 cells, IP1 accumulation, HTRF TR-FRET ratio; active means well fitted curve in the direction sought with a large enough effect in the signal ratio, not every such curve was filed as active; inconclusive means small, poorly fitted or top-dose-only effect, or a change in a side signal; inactive means no such curve, though single readings can be large or run the other way; the % refers to the signal ratio;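 further: cells stimulated with carbachol in lithium chloride buffer; higher means more IMPase inhibition seen as more IP1 and lower FRET ratio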
Target sequence (P97697 whole entry, looked up): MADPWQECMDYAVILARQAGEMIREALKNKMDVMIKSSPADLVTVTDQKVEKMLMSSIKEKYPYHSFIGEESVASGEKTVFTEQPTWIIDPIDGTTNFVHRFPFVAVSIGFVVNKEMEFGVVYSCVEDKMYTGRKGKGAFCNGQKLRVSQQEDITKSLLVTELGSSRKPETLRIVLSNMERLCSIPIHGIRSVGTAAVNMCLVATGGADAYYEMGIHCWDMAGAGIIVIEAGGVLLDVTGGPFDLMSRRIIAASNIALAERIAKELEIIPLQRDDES
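CHO-M1, 2000 cells/well, cultured 16–30 h; cpd up to 46 uM; carbachol (50 uM solution, stimulation buffer w/ 50 mM LiCl, pH 7.4), 30 min 37C; IP-One TR-FRET, 10 min RT; Ex 320/Em 665, 620; Hill-fit AC50.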
ALDH1A1 block – inhibitors of human aldehyde dehydrogenase 1A1; Purified ALDH1A1, NADH fluorescence, propionaldehyde substrate; actives 7.3% (n = 220,000); Potency, µM (top dose mostly 75.3 µM), hits mostly inhibitors; active means well fitted inhibition curve with a large enough effect, not every such curve was filed as active; inconclusive means small, poorly fitted or top-dose-only effect, or another doubt; inactive means no such curve, though single readings can be large or run the other way
ALOX12 inhib – 12-hLO (ALOX12) enzyme inhibition; Potency, µM (doses to about 57.1 µM), most hits filed as inhibitors; P18054; purified 12-hLO, xylenol orange hydroperoxide absorbance; actives 0.12% (n = 150,000); further: nearly all actives have a fitted effect of over 55% in size
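Lipoxygenase turnover measured by absorbance at 573 and 405 nm after Fe-XO development. Human 12hLO 150 nM, arachidonate 40 uM, pH 7.0 Hepes buffer with detergent; 15 min compound preincubation, 30 min reaction.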
HPGD block – blocks human HPGD enzyme activity. actives 4.3% (n = 150,000). Potency, µM, most hits filed as inhibitors. P15428. purified HPGD, NADH fluorescence kinetic, PGE2 substrate; active means well fitted inhibition curve with a large enough effect, not every such curve was filed as active; inconclusive means small, poorly fitted or top-dose-only effect, or another doubt; inactive means no such curve, though single readings can be large or run the other way
Target sequence (P15428 whole entry, looked up): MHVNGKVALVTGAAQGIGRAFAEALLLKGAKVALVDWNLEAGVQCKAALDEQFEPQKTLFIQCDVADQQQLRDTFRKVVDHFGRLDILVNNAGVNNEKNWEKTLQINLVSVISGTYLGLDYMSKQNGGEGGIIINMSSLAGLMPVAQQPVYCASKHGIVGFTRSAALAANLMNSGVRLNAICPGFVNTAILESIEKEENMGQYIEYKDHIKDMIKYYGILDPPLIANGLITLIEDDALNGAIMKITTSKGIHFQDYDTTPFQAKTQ
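NADH formation kinetics: reaction with 30 uM PGE2 and 1 mM NAD+ (final), 20 nM enzyme, Tris-HCl pH 8 with Tween 20, after 15 min compound preincubation at room temperature. Fluorescence change, last versus first of five reads.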
A number is an active result; – = inactive; ? = inconclusive; · = not tested or not shown; [ ] = remark or other dose. Unless noted, the call rests on the fitted dose curve; in most records, active means well fitted curve in the direction sought with a large enough effect; inconclusive means small, poorly fitted or top-dose-only effect, or another doubt; inactive means no such curve, though single readings can be large; an effect the other way counts as inactive or inconclusive.

SMILES	NPSR antag	IMPase Li inh	IMPase cell inh	ALDH1A1 block	ALOX12 inhib	HPGD block
O=C(CSc1nnc(-c2ccc(Cl)cc2)o1)N1CCc2ccccc21	·	·	–	·	·	·
CC1=C(C#N)C(NC(=O)c2ccco2)(C(F)(F)F)C(=O)N1 (configuration not stated)	–	–	?	–	–	–
C[C@H]1C(=O)N(C)CCN1C(=O)c1ccccc1OC1CCN(S(C)(=O)=O)CC1	–	–	·	–	·	·
COc1cnc(-c2cccc(C(F)(F)F)c2)[nH]c1=O	–	–	·	–	·	·
O=C(CSc1cn(CCNC(=O)c2cccs2)c2ccccc12)NCC1CCCO1 (configuration not stated)	–	–	–	–	–	–
O=C(Nc1ccc(N2CCOCC2)cc1)c1cc2ccccc2o1	–	–	–	?	–	–
COc1ccc(C2=NN(C(=S)Nc3ccccc3)C(c3ccccc3)C2)cc1 (configuration not stated)	–	–	·	13µM	–	–
O=C(O)CSc1ccc(Oc2ccc(SCC(=O)O)cc2)cc1	–	–	·	12.6µM	·	·
CSC1=N/C(=C\c2ccc(Cl)cc2)C(=O)N1N(C)C	–	·	·	–	·	·
CC(C)(Oc1ccc([C@@H]2CC2(Cl)Cl)cc1)C(=O)O	·	–	–	–	–	–
CCc1ccccc1NC(=O)CSc1ccsc1[N+](=O)[O-]	–	–	·	?	–	?
COc1ccc(NCC(=O)Nc2ccc(Br)cc2F)c(OC)c1	–	·	·	1.6µM	·	·
Cc1ccc2[nH]c(=O)c(CN(Cc3ccccc3)Cc3nnnn3C3CCCC3)cc2c1	?	–	–	14.1µM	–	–
NC(=O)c1ccc(N=C2C(=O)Nc3ccc([N+](=O)[O-])cc32)cc1	–	–	·	12.6µM	·	·
Cn1c(=O)[nH]c(=O)c2c1nc(SCCN1CCCCC1)n2CCCc1ccccc1	–	–	–	?	–	28µM
COc1cc(N=c2ssnc2Cl)c(OC)cc1Cl	–	–	–	1.6µM	20µM	3.5µM
C=CCn1c(SC(C)C(N)=O)nc2sc(CC)cc2c1=O (configuration not stated)	–	–	·	8.9µM	·	·
COc1ccc(OC)c(/C=C/C(=O)Nc2cccc(S(=O)(=O)N3CCCC3)c2)c1	–	–	·	?	·	·
O=C(O)/C=C/C(=O)Nc1ccccc1-c1ccccc1	–	–	–	?	–	28.2µM
O=C(CCC(=O)NNC(=O)Nc1ccc(Cl)cc1)NCc1ccccc1	–	–	–	–	–	–
CCSc1nnc(NC(=O)CN2C(=O)C3CC=CCC3C2=O)s1 (configuration not stated)	–	–	·	–	·	·
O=C(/C=C/c1cn(-c2ccccc2)nc1-c1cccc(Cl)c1)N1CCN(c2ccccn2)CC1	–	–	·	–	·	·
COc1ccc(S(=O)(=O)Nc2ccccc2C)cc1C(=O)N1CCOCC1	–	–	·	10µM	·	·
COc1ccc(N2CCCn3c2nc2c3c(=O)n(Cc3ccccc3)c(=O)n2C)c(OC)c1	–	–	·	?	·	·
O=C(NCC1CCCO1)c1ccc(COc2ccc(Br)cc2)cc1 (configuration not stated)	–	–	·	?	–	7.1µM
SMILES	NPSR antag	IMPase Li inh	IMPase cell inh	ALDH1A1 block	ALOX12 inhib	HPGD block
O=[N+]([O-])c1ccc([C@H](O)[C@H](CO)N=Cc2ccccc2O)cc1	–	–	–	–	–	–
Cc1ccccc1-c1cc(C(=O)Nc2sc(C)c(C)c2C(N)=O)c2ccccc2n1	–	–	–	?	–	32µM
CCOc1ccc(NC(=O)C2CC(=O)N(C)C(=Nc3ccc4c(c3)OCO4)S2)cc1 (configuration not stated)	–	–	–	–	–	–
CC1CCCN(C(=O)CNC(=O)Cn2ccc3ccccc3c2=O)C1 (configuration not stated)	–	–	–	?	–	?
Cc1ccc2oc3c(c(=O)c2c1)C(c1cccc(Cl)c1)N(CCCN1CCOCC1)C3=O (configuration not stated)	–	–	–	13µM	–	–
CN1CCN(C(=O)c2sc(=S)n(-c3ccccc3)c2N)CC1	–	–	–	3.2µM	–	7.9µM
COc1ccc(/C(C)=N/NS(=O)(=O)c2cc(C)ccc2C)c(OC)c1	–	–	·	?	·	·
COc1ccc(NC(=O)C(CCSC)N2C(=O)c3ccccc3C2=O)cc1 (configuration not stated)	–	–	–	–	–	–
CC(=O)Nc1ccc(S(=O)(=O)Nc2ccc(S(=O)(=O)N3CCCC3)cc2)cc1	–	–	–	2.82µM	–	–
CCOc1cc(CNCCSc2nnnn2C)cc(Br)c1OCc1ccccc1	–	–	–	?	–	–
CCOC(=O)c1c(CC(C)C)csc1NC(=O)c1ccccc1C(=O)O	–	·	·	·	·	·
CC(C)(C)n1ncc2c(=O)n(CC(=O)NCCc3ccccc3)cnc21	–	–	–	–	–	–
O=C(c1noc2c1CCc1ccccc1-2)N1CCc2ccccc2C1	–	–	–	?	–	16µM
CCOC(=O)C1C(C)N=C2SCC(=O)N2C1c1cccc(Br)c1 (configuration not stated)	?	–	–	–	–	–
CCN(CCCNC(=O)c1c(C)cc(=O)oc1C)c1ccccc1	–	–	–[1.84 µM]	7.9µM	–	–
CSc1nc(-c2ccccc2)nc(N2CCCC2)c1C(C)=O	–	–	?	–	–	20µM
CN1C(=O)/C(=C/c2cc3c(cc2Br)OCO3)NC1=S	–	–	·	?	·	·
CC1(C)CC(=O)C2=C(C1)N(c1cccnc1)C(N)=C(C#N)C2c1cccs1 (configuration not stated)	–	–	·	22µM	–	–
Cc1ccc(N2C(=O)C3C4C=CC(CNC(=S)Nc5ccc(Cl)cc5)(O4)C3C2=O)cc1 (configuration not stated)	–	–	·	0.316µM	?	?
CCCCn1c(NC(=O)c2ccc(Br)o2)c(S(=O)(=O)c2ccccc2)c2nc3ccccc3nc21	10µM	10µM	?	?	–	?
COc1ccc(C(=O)N2CCC3(CCN(Cc4ccc(C#N)cc4)CC3)CC2)cc1	·	–	·	–	–	–
CO/N=C\[C@@H](OC)[C@H](C)/C=C\CC(=O)OC	·	·	·	–[13.5 µM]	·	·
O=C(c1ccco1)N1CCC2(CC1)CCN(c1cccc(-c3ccccc3)c1)CC2	·	–	·	28µM	–	–
Cc1ccc(C(=O)N2CCC(C)CC2)cc1C	–	–	–[0.0738 µM]	11.2µM	–	0.794µM
CCc1nnc(NC(=O)CSc2nccn2-c2ccccc2)s1	–	–	·	–	–	–
SMILES	NPSR antag	IMPase Li inh	IMPase cell inh	ALDH1A1 block	ALOX12 inhib	HPGD block
C[C@H](CCC(=O)O)[C@H]1CC[C@H]2[C@@H]3CC[C@@H]4C[C@H](O)CC[C@]4(C)[C@H]3CC[C@]12C	·	–	–	–	–[0.00818 µM]	–
CN1C(=O)NC(c2ccccc2)(C(F)(F)F)S/C1=C(/C#N)c1nnc(N2CCOCC2)n1-c1ccccc1 (configuration not stated)	–	–	–	–	–	–
O=C1C=C(NCCc2cc(Br)c(O)c(Br)c2)C(=O)c2ncccc21	·	–	·	1.58µM	–[11.4 µM]	–
O=C(CSc1ccc(-c2cccs2)nn1)N1CCCCC1	–	–	–	?	–	3.5µM
COc1ccc(N2C(=O)CC(N3CCN(S(=O)(=O)c4c(F)cccc4F)CC3)C2=O)cc1OC (configuration not stated)	–	–	–	14.1µM	–	–
CCOc1ccc(NC(=O)CNc2ccc(C)cc2Cl)cc1	–	–	–	–	–	–
CCOc1ccc(C(=O)Nc2nnc(NC(=S)Nc3ccccc3)s2)cc1	–	–	·	7.1µM	·	·
C/C(=N\NC(=O)COc1ccccc1)c1ccc(O)cc1	–	–	·	?	·	·

Bioassay records from PubChem.
